Test results from PubChem BioAssay AID651827 (Vanderbilt Specialized Chemistry Center, 2012).

Assay: PubChem AID 651827
Conditions: Ricerca radioligand binding panel, percent inhibition, at 10 µM, stronger effect = higher value

Work on `CS(=O)(=O)N(CC(=O)NCC1CC1)c1cc(C(F)(F)F)ccc1Cl` yielded an inhibition (Adenosine A2A binding) of -8%, an inhibition (Adenosine A3 binding) of 1% and an inhibition (EGF receptor binding) of 14%. For the same compound, the inhibition (IL-1 receptor binding) was 15%, the inhibition (L-type Ca benzothiazepine site) was 48% and the inhibition (L-type Ca dihydropyridine site) was 36%. It also gave an inhibition (Melatonin MT1 binding) of 16%, an inhibition (PAF receptor binding) of 15% and an inhibition (Purinergic P2Y binding) of 20%. The inhibition (Serotonin transporter binding) was 15%, the inhibition (Thyroid hormone binding) was 16% and the inhibition was -9%. It also gave an inhibition (hERG binding) of -2%.
